HCMV inh = blocks human cytomegalovirus replication; HFF cells, HCMV-luciferase reporter, 72 h; hits give low values; activity change, negative = inhibition, % at 57.5 µM; actives 4.5% (n = 410,000); in the data active = activity change below about -60%; inconclusive = no clear call, values can overlap the other calls; inactive = above about -39%
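Two compound doses tested in HFFs infected with HCMV-luciferase, MOI 1 PFU/cell, 72 h at 37C. Lysate luminescence read with OneGlo; data normalized against buffer-only and 10uM Salinomycin inhibitor controls.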
Pf growth 96h = P. falciparum growth inhibition at 96 hours | P. falciparum luciferase reporter growth, 96 h | Potency, µM (titrated, usually from 28.7 µM), without a hit: at the top dose activity change, negative = inhibition, hits mostly inhibitors | actives 6.9% (n = 320,000); also: potency is read from the fitted curve at half-maximal effect
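Erythrocytes infected with luciferase-expressing P. falciparum were dispensed at 2% hematocrit and 0.05% parasitemia (final), then incubated with compounds 96 hours at 37 C in 5% CO2. Luminescence after detection reagent addition reported growth.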
FBPA Giardia inh = blocks Giardia fructose-bisphosphate aldolase activity; purified Giardia FBPA; Potency, µM (doses to about 59.6 µM), for inactives: top-dose activity, negative = inhibition, hits mostly inhibitors; actives 0.71% (n = 290,000); AID 2451; also: potency is read from the fitted curve at half-maximal effect; nearly all actives have a fitted effect of over 55% in size
Target sequence (A8B2U2 whole entry, looked up): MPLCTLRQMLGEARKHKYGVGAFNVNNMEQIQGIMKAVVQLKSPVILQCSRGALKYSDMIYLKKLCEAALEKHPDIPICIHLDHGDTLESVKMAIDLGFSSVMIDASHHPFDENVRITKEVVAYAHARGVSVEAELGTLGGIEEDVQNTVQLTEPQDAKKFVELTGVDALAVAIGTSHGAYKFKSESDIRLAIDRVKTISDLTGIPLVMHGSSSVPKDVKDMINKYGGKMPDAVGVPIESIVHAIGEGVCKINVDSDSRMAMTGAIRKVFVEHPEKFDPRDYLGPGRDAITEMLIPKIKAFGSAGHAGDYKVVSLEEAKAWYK
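40 nM FBPA preincubated 10 min at RT with compound (up to 57.5 uM final), then substrate plus GAPDH/TPI/NAD/arsenate coupling and diaphorase/resazurin added. Fluorescence read after 20 min at RT, 525/598 nm.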
Sm TGR block = S. mansoni TGR enzyme inhibition. Q962Y6. purified TGR, DTNB reduction, TNB absorbance 405 nm. Potency, µM (top dose mostly 114 µM), for inactives: at the highest dose activity change, negative = inhibition, usual class: inhibitors. actives 3% (n = 360,000). AID 485364; also: potency is read from the fitted curve at half-maximal effect; nearly all actives have a fitted effect of over 60% in size
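TGR 20 nM + NADPH 100 uM (dispensed conc.), cpd preinc 15 min RT; start with NADPH (500 uM addition) then DTNB (15 mM addition). Kinetic TNB absorbance, 405 nm filter. Four-parameter Hill fit across titration.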
Pf growth 48h = inhibits P. falciparum growth in the first generation, 48 h; P. falciparum luciferase growth in erythrocytes, 48 h; actives 5.9% (n = 310,000); Potency, µM (doses to about 28.7 µM), for the others: at the highest dose activity change, negative = inhibition, most hits filed as inhibitors; AID 504832; also: potency is read from the fitted curve at half-maximal effect
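Parasite viability was followed by luminescence of a genomically integrated firefly luciferase. Cultures held 0.1% parasitemia at 2% hematocrit (final), incubated under 5% CO2 at 37 C.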
The depositor's hits bear a star; ? = inconclusive; · = no result given; ! = not active in a repeat. Only some compounds are listed: those with a hit (about 14% of all), similar ones and a draw of the others. Unless noted, calls follow the shape of the dose curve; as a rule, active = well fitted curve in the direction sought with a large enough effect; inconclusive = small, poorly fitted or top-dose-only effect, or another doubt; inactive = no such curve, though single readings can be large; an effect the other way counts as inactive or inconclusive. % is scaled to controls: 0 for no effect and ±100 for the full control effect.

SMILES	HCMV inh	Pf growth 96h	FBPA Giardia inh	Sm TGR block	Pf growth 48h
CCN(CC)CCOC(=O)c1ccc(NC(=O)CSc2cc(=O)n(CC)c3ccccc23)cc1	62.0	·	·	8.2%	·
CCOC(=O)N1CCN(C2CCCN(C(=O)c3cccc(N(C)C)c3)C2)CC1 (stereo not drawn)	-24.5	?	7.4%	-0.3%	0.6%
Cc1ccc(S(=O)(=O)c2nc(Cc3ccccc3)oc2N2CCOCC2)cc1	15.0	79.0%	·	0.794µM*	1.0%
O=C(NCc1ccco1)/C(=C\c1cccs1)NC(=O)c1cccs1	-19.0	?	8.3%	4.2%	0.8%
COc1ccc(N=C2S/C(=C\c3cc(C)n(C)c3C)C(=O)N2C)cc1	-8.4	9.28µM*	-14.6%	50.1µM*	?
CCOc1cc(NC(=S)NCCCN2CCOCC2)c(OCC)cc1NC(=O)c1ccco1	15.9	-13.9%	-18.2%	35.5µM*	12.0%
CCOc1ccccc1NC(=O)c1nc2nc(C)cc(C(F)F)n2n1	?	·	·	6.7%	·
O=C(Cc1cc(=O)[nH][nH]1)N/N=C/C(Cl)=C/c1ccccc1	25.5	62.1%	6.8%	-12.4%	1.17µM*!
CCOC(=O)c1ccc(N2CCN(c3ccccc3F)CC2)c(NC(=O)Nc2cccc(OC)c2)c1	5.3	?	-4.6%	-2.6%	5.22µM*
CCOC(=O)/C=c1/s/c(=C/c2ccccc2OC)c(=O)n1CC(=O)N1CCOCC1	3.2	·	·	·	·
CCOC(=O)c1ccc(N2CCOCC2)c(NC(=O)c2c(-c3ccccc3)noc2C)c1	-5.4	?	1.2%	32.6%	13.1µM*
COc1ccccc1CN(C)CC(=O)Nc1cccc(S(=O)(=O)N2CCCCC2)c1	-24.1	?	·	8.6%	11.7µM*
CN(C)CCN(C(=O)CCS(=O)(=O)c1ccccc1)c1nc2c(F)cccc2s1	-12.3	2.62µM*	-22.0%	?	25.1%
COc1cc(C(=O)Nc2cccc(S(=O)(=O)NCc3ccco3)c2)cc(OC)c1OC	71.0	-70.7%	·	-15.8%	?
CCOc1ccc(CCNC(=O)CCCn2nc(C)c3c(C)n(-c4ccccc4)nc3c2=O)cc1	?	13.1µM*	·	-0.1%	-9.8%
COc1ccc(-c2cc(C(=O)N(C)CC(=O)Nc3ccccc3C(F)(F)F)c3ccccc3n2)cc1OC	0.0	·	·	·	·
O=C(Cc1cc(=O)[nH][nH]1)N/N=C/c1ccccc1Cl	10.1	-0.7%	4.9%	-1.6%	-21.8%
Cc1ccc(S(=O)(=O)Nc2cc(=O)[nH]c(SCC(=O)Nc3cccc(C)c3)n2)cc1	-12.7	-0.5%	-5.4%	0.2%	1.85µM*
CCOC(=O)COc1ccc(C2C(C(=O)OC)=C(C)NC3=C2C(=O)c2ccccc23)cc1Cl (stereo not drawn)	-101.8*	·	·	5.8%	·
COCCN(C(=O)COC(=O)c1c(NC(C)=O)sc(C)c1C)c1c(N)n(Cc2ccccc2)c(=O)[nH]c1=O	-17.9	10.4µM*	·	10.4%	?
CCOc1ccc(Nc2ncnc3c2nc2n3CCCCC2)cc1	-33.4	·	·	1.9%	·
O=C(COC(=O)c1ccccc1NCCO)Nc1cc(C(F)(F)F)ccc1N1CCOCC1	10.5	?	-0.2%	3.0%	?
COC(=O)c1cc2oc3ccccc3c2n1Cc1c(C)cc(C)cc1C	25.0	·	·	-0.2%	·
CC(C)(C)C1CCc2c(sc3nc(-c4cc5cc(Cl)ccc5oc4=O)[nH]c(=O)c23)C1 (stereo not drawn)	-22.2	·	·	4.0%	·
CC1(C)OC2CC(=O)OCC23C1CC(=O)C1(C)C3CC[C@@]2(C)[C@H](c3ccoc3)OC(=O)C3OC312 (stereo partly drawn)	·	·	4.8%	·	·
N=C1/C(=C\c2coc3ccc(O)cc3c2=O)C(=O)N=C2SC=CN12	-17.4	42.6%	-29.1%	28.2µM*	57.2%
CCOC(=O)c1sc(NC(=O)CSc2nnc(-c3ccco3)n2CC)c(C(=O)OCC)c1C	49.0	·	0.3%	20µM*	?
COCCN1Cc2cc3cc(C)ccc3nc2SC1=Nc1cccc(OC)c1	5.4	0.7%	-10.1%	?	14.7µM*
CCOC(=O)C1CCCN(S(=O)(=O)c2cnc(Cl)c(Br)c2)C1 (stereo not drawn)	?	39.4%	4.1%	31.6µM*	2.0%

From PubChem BioAssay
